D1 antagonist – blocks dopamine activation of the human D1 receptor. HEK293 TREx D1 cells, calcium flux, dopamine EC80; stronger effect = lower value. activity change, negative = inhibition, % at 10 µM. AID 504652. P21728. 360,000 tested, 3.2% active; in the data active = activity change below about -30%; also: % is scaled to controls: 0 for no effect and ±100 for the full control effect
Target sequence (P21728 whole entry, looked up): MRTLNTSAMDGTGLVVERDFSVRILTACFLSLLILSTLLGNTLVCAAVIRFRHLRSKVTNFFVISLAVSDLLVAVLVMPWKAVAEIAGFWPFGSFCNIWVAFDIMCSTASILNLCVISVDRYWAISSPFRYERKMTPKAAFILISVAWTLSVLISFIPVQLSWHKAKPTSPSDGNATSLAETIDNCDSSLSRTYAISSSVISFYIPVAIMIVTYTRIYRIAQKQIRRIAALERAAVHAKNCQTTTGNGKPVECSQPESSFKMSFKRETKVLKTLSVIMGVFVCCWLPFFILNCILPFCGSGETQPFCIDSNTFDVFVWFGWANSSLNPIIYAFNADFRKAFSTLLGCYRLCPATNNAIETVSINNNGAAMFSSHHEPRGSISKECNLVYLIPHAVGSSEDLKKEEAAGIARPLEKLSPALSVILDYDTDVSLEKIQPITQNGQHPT
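Antagonism measured as reduced calcium response to an EC80 dopamine addition following 180 s compound pre-read; cells were inducible HEK293 Trex D1 plated overnight at 30 C, read kinetically at 1 cycle/sec.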
D3 ag – agonists of human D3 dopamine receptor; P35462; D3R DiscoveRx beta-arrestin cells, luminescence, 90 min; max activation, %; 410,000 tested, 0.58% active; in the data active = max activation above about 30%; also: 0% is about no effect
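Agonist mode: compounds and dopamine controls were applied to plated cells for 90 min at 37 degrees C after an overnight attachment at 1500 cells/well. Luminescent read-out followed 30 - 60 minutes at room temperature with DiscoveRx detection reagent.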
D1 ag – activates the human D1 dopamine receptor | P21728 | 360,000 tested, 1% active | activation, % at 2 µM | HEK293 T-REx D1 cells, calcium flux, agonist mode; in the data active = activation above about 30%; also: 0% is about no effect
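Agonism was scored from calcium flux recorded over 180 s (1 read/s) after pintool compound addition, following a 10-cycle baseline. Cells were inducible force-coupled HEK293 TREx D1, plated overnight at 30 C and loaded with no-wash calcium dye.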
D1 PAM – potentiators of human D1 dopamine receptor. HEK293 TREx D1 cells, calcium flux, dopamine EC20 potentiation. 360,000 tested, 0.036% active. potentiation, % at 10 µM. AID 504651. P21728; in the data active = potentiation above about 30%; also: 0% is about no effect
DRD3 antagonist – D3 dopamine receptor (human) antagonism; D3R cells, DiscoveRx beta-arrestin luminescence, antagonist mode; stronger effect = lower value; max response, negative = inhibition, %; P35462; 360,000 tested, 2.5% active; AID 652054; in the data active = max response below about -50%; inconclusive = no clear call, values can overlap the other calls; also: % is scaled to controls: 0 for no effect and ±100 for the full control effect
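Cells plated overnight at 1500 cells/well, then exposed to library compounds with dopamine controls for 90 minutes at 37 degrees C. DiscoveRx reagent added for 30–60 minutes at room temperature; luminescence read, quantitative HTS format.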
The depositor's hits bear a star; ? = inconclusive; · = no result shown. In the library only some 6% were active in any assay of this set; here they are far more common.

SMILES	D1 antagonist	D3 ag	D1 ag	D1 PAM	DRD3 antagonist
CCOC(=O)Cc1nn(Cc2nc(-c3ccc(C#N)cc3)cs2)c(=O)c2ccccc12	-22	31*	5	-11	19
COc1ccc([C@H]2C(C#N)=C([S-])N[C@](C)(O)[C@@H]2[n+]2ccccc2)cc1	-16	-2	3	2	-15
c1csc(-c2nn3c(C4COc5ccccc5O4)nnc3s2)c1 (stereo not given)	-2	4	1	-3	-11
COC(=O)CSc1n[nH]c(-c2cccnc2)n1	-34*	4	-1	0	5
Cc1nc(CC(=O)Nc2nc(C(C)(C)C)cs2)cs1	-38*	-7	12	-7	1
C=Cc1ccc(CN2C(=O)c3ccccc3Sc3ccc(C(=O)OCc4ccco4)cc32)cc1	11	-1	8	1	·
NS(=O)(=O)c1ccc(-c2ccc(/C=N/Nc3ccc(C(=O)O)cc3)o2)cc1	2	-5	3	-4	13
COCCN(C(=O)c1ccc(-c2ccc(Cl)cc2)o1)c1c(N)n(Cc2ccccc2)c(=O)[nH]c1=O	6	4	5	-8	13
CCc1ccc2nc(N(CCCN(C)C)C(=O)c3ccc(S(=O)(=O)N4CCCc5ccccc54)cc3)sc2c1	-2	-9	4	8	-22
COc1ccc(-c2noc(=O)n2Cc2cc(C)ccc2C)cc1	8	-22	4	7	0
Cc1nnc2ccc(-c3cccc(NC(=O)c4ccco4)c3)nn12	-33*	-2	0	-12	9
COc1ccc(NC(=O)CN2CCN(CC(=O)Nc3ccccc3Cl)CC2)c(OC)c1	-2	30*	2	-3	27
COCc1ccc(-c2c(-c3ccc(OC)cc3)oc(=O)c3cc(OC)c(OC)cc23)cc1	·	34*	·	·	98
Cc1cn2c(=O)cc(COC(=O)c3cccc(NC(=O)COc4ccccc4C)c3)nc2s1	5	0	-1	0	·
CC1CCN(C(=O)COc2cccc3c2CCN(C)C3=O)CC1	-32*	0	0	-6	16
COc1ccc(CNC(=O)c2[nH]c(C(F)(F)F)nc2-c2ccccc2)cc1OC	·	-9	·	·	-58*
Cn1c(-c2ccc([N+](=O)[O-])cc2)nc2ccccc21	-18	4	1	-12	18
COc1ccc(CC(N)c2csc(Nc3cccc(OC)n3)n2)cc1 (stereo not given)	·	-13	·	·	-83*
CCCc1cc(=O)[nH]c(-n2[nH]c3c(c2=O)CCCC3)n1	-6	0	67*	1	-4
CC(C)c1ccccc1NC(=O)C(Cc1c[nH]c2ccccc12)NC(=O)OC(C)(C)C (stereo not given)	10	-6	2	-4	·
CCOC(=O)c1cc(-c2csc(-c3ccc(C(C)(C)C)cc3)n2)on1	-17	32*	5	-8	6
Oc1ccc(Nc2nc(N3CCCC3)c3ccccc3n2)cc1	-40*	-1	1	-10	-71*
O=C(O)/C=C/C(=O)Nc1cccc(C(F)(F)F)c1	-5	-4	3	2	-1
Cc1ccc(CCNC(=O)Cn2ncc3c([nH]c4ccc(C)cc43)c2=O)cc1	10	-7	2	2	·
COc1ccc(/C=C2\SC(=O)NC2=S)cc1OC	2	13	32*	5	81
SMILES	D1 antagonist	D3 ag	D1 ag	D1 PAM	DRD3 antagonist
O=C(COC(=O)COc1ccccc1)Nc1cccc([N+](=O)[O-])c1	-34*	-5	6	0	3
CCCC(CNC(C)=O)(C1=CCCCC1)c1ccccc1 (stereo not given)	·	-2	·	·	4
COc1ccc(Cl)cc1NC(=O)CN(C)C(=O)Cn1cnnn1	·	-9	·	·	2
CN1CCN(S(=O)(=O)c2ccc(SCCOc3ccc(Cl)cc3)nc2)CC1	-44*	-2	14	-15	6
CCn1ccc(C(=O)Nc2ccccc2Cl)n1	-1	-10	2	-4	-96*
Cc1onc(-c2c(F)cccc2Cl)c1C(=O)NCc1ccccn1	-39*	-4	3	4	15
CC12CS(=O)(=O)CC1SC(=S)N2Cc1ccccc1 (stereo not given)	1	-5	3	-4	-15
CCOC(=O)C1CCN(CCC(=O)Nc2ccc(C)cc2)CC1	2	-16	0	1	-1
CC1CCN(c2ccc(S(=O)(=O)N3CCC(C)CC3)cc2N)CC1	4	4	7	0	6
C=CCn1c(CCCNC(=O)C(C)(C)C)nc2ccccc21	-12	5	1	-4	1
CCOc1ccc(C(=O)c2cn(CC(=O)Nc3ccc4c(c3)OCO4)c3ccc(OCC)cc3c2=O)cc1	-7	3	2	-1	·
COc1ccc(NC(=O)CN2CCC(C)CC2)cc1	8	-20	4	-2	-69*
COc1ccccc1C(C(=O)NC1CCCCC1)N(C(=O)c1csnn1)C1CC1 (stereo not given)	-18	-4	4	·	16
Cc1ccc(CC(=O)NCc2ccc(F)cc2)cc1	2	-6	1	11	-9
CCOc1ccc(Cl)cc1CNCCCSc1nnnn1C	3	-14	9	-2	·
CCn1ccc2c(OCC(=O)Nc3ccc(C(C)=O)cc3)cccc2c1=O	·	1	-3	0	·
COC(=O)C1=NN(c2ccc(C)cc2)C2C(=O)N(c3ccccc3OC)C(=O)C12 (stereo not given)	-16	-10	1	-1	-3
CCS(=O)(=O)c1nn2c(N)c(/C=C3/C=CC(=O)C(OC)=C3)c(=O)nc2s1	13	1	31*	-3	0
O=C(COc1ccccc1O)NCCN1CCOCC1	25	-15	2	3	-1
CCOC(=O)c1c(C)n(C)c2ccc(OC)c(NC(=O)CCN3CCC(Cc4ccccc4)CC3)c12	-36*	-21	9	-4	-120*
CCCCCCSc1cc(-c2nc3cnccn3c2NCCCC)ccc1OC	·	104*	·	·	185
Cc1sc2nc(SCCN(C)C)n(-c3ccccc3)c(=O)c2c1-c1ccc(F)cc1	26	-15	4	·	-69*
COc1ccc(-c2ccc(OC)c([C@H]3[C@H]4C=CC[C@@H](C)[C@@H]4C(=O)N3Cc3ccccc3)c2)cc1	34	-56	8	0	-52*
CC1(C)CC(=O)C=C(c2cccc3c2sc2ccccc23)C1	16	-3	3	-1	-11
O=C(COC(=O)CCC(=O)c1ccc(Cl)cc1)NC1CC1	5	-1	4	-1	5
c1ccc(-c2cn3nc(-c4ccccc4)c(-c4ccccc4)nc3n2)cc1	5	2	73*	-6	-8
CCOc1cc(CNCCSc2nnnn2-c2ccccc2)cc(Cl)c1OC	-2	-17	40*	1	·

From PubChem BioAssay
